Assay outcomes from PubChem.
Hits are enriched below; roughly 2.4% of the tested compounds scored in any of these assays.
CHO-K1 Ca PAM: nonselective activator or artifact in parental CHO-K1 calcium assay; activation, % at 3 µM; AID 602247; hit rate 0.02% among 360,000; ATP EC20, Fluo-8 calcium fluorescence; 0% at ATP EC20, 100% at ATP max;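 active = activation above the run cutoff, the mean activation of all test compounds plus 3 SD, cut at about 40% in these data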;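 note: peak over basal fluorescence ratio in a 140 s read after ATP addition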
CHRM1 PAM: positive allosteric modulators of human M1 muscarinic receptor. P11229. CHO-K1 hM1, Fluo-8 calcium fluorescence, ACh EC20; 0% = ACh EC20, 100% = maximal ACh. activation, % at 3 µM. hit rate 0.088% among 360,000. AID 588819; in the data active = activation above about 19%, passing the limit was not always enough
Target sequence (P11229 whole entry, looked up): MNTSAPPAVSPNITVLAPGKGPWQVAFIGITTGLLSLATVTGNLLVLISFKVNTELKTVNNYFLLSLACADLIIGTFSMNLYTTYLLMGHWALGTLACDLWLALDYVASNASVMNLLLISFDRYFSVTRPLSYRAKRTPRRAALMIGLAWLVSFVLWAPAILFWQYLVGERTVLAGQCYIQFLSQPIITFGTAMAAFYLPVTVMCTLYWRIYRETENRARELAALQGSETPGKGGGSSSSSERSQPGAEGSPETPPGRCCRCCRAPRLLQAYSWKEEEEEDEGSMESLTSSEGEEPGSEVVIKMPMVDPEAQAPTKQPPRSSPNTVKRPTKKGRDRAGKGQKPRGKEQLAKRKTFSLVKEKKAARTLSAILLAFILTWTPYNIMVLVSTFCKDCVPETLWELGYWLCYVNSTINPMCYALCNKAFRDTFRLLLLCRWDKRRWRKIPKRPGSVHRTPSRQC
M1 ag parental: M1 agonist counterscreen hit in parental CHO-K1 cells; activation, % at 3 µM; hit rate 0.48% among 360,000; Fluo-8 calcium fluorescence; scaled to maximal ATP response, vehicle zero; in the data active = activation above about 15%;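 note: untransfected CHO-K1 host cells lacking M1 receptor as counterscreen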
CHO-K1 Ca antag: M1 antagonist counterscreen hit in parental CHO-K1 cells. AID 602250. inhibition, % at 3 µM. hit rate 0.6% among 360,000. ATP-induced calcium, Fluo-8 fluorescence;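 active = inhibition above a per-plate cutoff, the plate's mean sample inhibition plus 3 SD, cut at about 24% in these data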;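 note: 0% = DMSO plus EC80 ATP and 100% = DMSO alone without ATP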
CHRM1 antagonist: human CHRM1 antagonism; CHO-K1 hM1, Fluo-8 calcium fluorescence, ACh EC80 antagonist; inhibition, % at 3 µM; P11229; hit rate 1.3% among 360,000;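 active = percent inhibition above its own plate's cutoff, namely the mean of that plate's compound wells plus 3 SD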;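 note: peak over basal fluorescence ratio during 140 s after agonist addition; 0% = ACh EC80 plus DMSO and 100% = DMSO alone without agonist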
M1 ag: human M1 muscarinic receptor agonism; P11229; CHO-K1 hM1, Fluo-8 calcium fluorescence, agonist mode; 0% DMSO, 100% acetylcholine EC100; activation, % at 3 µM; hit rate 0.33% among 360,000; AID 588814;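 active = activation above the run's mean compound activation plus 3 SD, cut at about 16% in these data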;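 note: peak over basal fluorescence ratio within a 140 s kinetic read after compound addition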
Numbers without * were called inactive; · = not tested or not shown; + = active, no number.

SMILES | CHO-K1 Ca PAM | CHRM1 PAM | M1 ag parental | CHO-K1 Ca antag | CHRM1 antagonist | M1 ag
O=C(CN1CCOCC1)Nc1ccccc1Sc1ccc(Cl)cc1 | -10.4 | -14.4 | 4.5 | 8.1 | 22.4* | -7.0
CN(Cc1ccccc1)C(=O)CN1C(=O)COc2ccc(S(=O)(=O)N3CCCC3)cc21 | 14.2 | 3.6 | 0.5 | -13.3 | -3.7 | -4.9
COC(=O)c1ccc(CSc2nnc(NC(=O)C3CCCO3)s2)cc1 (stereo not given) | 13.1 | 11.1 | 1.2 | -11.2 | -12.3 | 2.0
CC(=O)NCc1nc2ccccc2n1Cc1ccccc1F | -7.5 | -1.4 | -0.1 | 23.8* | 13.8 | -1.9
O=C(CCCSc1nc2ccccc2[nH]1)N1CCN(c2ccc([N+](=O)[O-])cc2)CC1 | 12.2 | -18.2 | 0.1 | -13.2 | 43.5* | 0.2
Cc1n[nH]c(C)c1N1C(=O)c2cccc3c(N4CCCCCC4)ccc(c23)C1=O | -2.8 | -20.2 | 83.5* | 55.4* | 62.9* | 93.0*
Cc1nn(CC(=O)Nc2ccc(Cl)c(S(=O)(=O)N(C)C)c2)c(C)c1[N+](=O)[O-] | 1.0 | -3.4 | 2.0 | 3.8 | 5.9 | -5.3
Cc1nnsc1C(=O)NC1CCCc2c1cnn2-c1ccc(F)cc1F (stereo not given) | -14.4 | -11.2 | 10.2 | 14.7 | 31.3* | 0.6
Cc1cccc(N(C)c2ncnc3onc(-c4ccc(F)cc4)c23)c1C | -3.1 | 4.3 | -0.7 | -16.2 | -4.4 | -10.2
COc1ccc(CC(=O)NC(=S)Nc2ccc(S(N)(=O)=O)cc2)cc1 | 6.6 | -0.6 | 14.5 | -4.2 | 0.3 | 29.8*
CCCCCN(C(=O)CCC(=O)OCC(=O)Nc1cccc(CC)c1)c1c(N)n(CCCC)c(=O)[nH]c1=O | 6.6 | 8.8 | -0.1 | -4.5 | -10.4 | 0.1
Cc1ccccc1S(=O)(=O)NC(=O)C1(C)CCN1C(=O)CCc1cccs1 (stereo not given) | -6.2 | 10.5 | -0.3 | 12.1 | -17.3 | 1.3
COc1cccc(C(C)(O)c2nc(-c3cccc(NC(C)=O)c3)cs2)c1 (stereo not given) | 13.7 | 1.3 | 4.7 | -13.2 | -6.9 | 1.9
Cc1ccc(OC(F)F)c(NC(=O)Nc2cccc(C(F)(F)F)c2)c1 | -3.0 | -21.9 | 7.3 | 5.9 | 27.7* | -4.9
S=c1nc(-c2cc(Cl)ccc2Cl)[nH][nH]1 | -14.4 | 15.2 | -0.3 | 26.2* | 0.9 | 5.6
CCC1CCCCN1CCCNC(=O)C1CCC(CNS(=O)(=O)c2c(C)cc(C)cc2C)CC1 (stereo not given) | -17.7 | -21.4 | -0.4 | 24.5* | 62.7* | -6.4
Cc1cccc[n+]1CCCCCCCCCC[n+]1ccccc1C | 3.7 | -14.2 | 1.5 | -2.3 | 18.0 | -5.3
Cc1c(C(=O)OCC[N+]2(C)CCCCC2)oc2ccccc12 | 16.7 | -34.7 | 0.1 | -5.2 | 54.5* | -13.7
C[C@@H](NC(=O)Cn1cnc2c(NCc3ccccc3)ncnc21)c1cccc2ccccc12 | -3.6 | 9.1 | 1.6 | 2.2 | -10.2 | 47.7*
Cc1ccc(S(=O)(=O)NCCNC(=O)c2ccccc2)cc1 | 10.3 | 4.7 | 0.0 | -3.9 | 3.5 | -2.6
CN1CCN(C(=O)c2ccccc2NC(=O)c2cccs2)CC1 | -4.4 | -14.5 | -0.1 | 5.5 | + | -1.5
COc1ccc2[nH]c(=O)c(CN(C(C)=O)c3cc(C)ccc3C)cc2c1 | -2.4 | 9.0 | 0.6 | 3.1 | -13.5 | -1.6
COC(=O)/C(=C\C=C\c1ccccc1)NC(=O)c1ccccc1 | -9.3 | -3.4 | 3.0 | 28.7* | -4.5 | -3.9
CC(C)(C)c1ccc(OCCCn2ccnc2)cc1 | -6.1 | -10.3 | 3.6 | -5.8 | 9.3 | -8.2
O=C(/C=C/c1cccs1)c1ccco1 | 11.4 | 8.1 | 0.5 | -8.6 | -14.2 | -3.5
O=[N+]([O-])c1cccc(NC(=S)NCCc2ccccc2)c1 | -10.2 | -12.1 | 12.1 | 31.3* | 8.4 | -1.1
Cc1cc(C(=O)COC(=O)c2n[nH]c(=O)c3ccccc23)c(C)n1C | -6.8 | -12.3 | -0.1 | 5.8 | 28.4* | -1.1
CCOC(=O)C1CCN(C(=O)c2ccc3c(=O)n4nc(Nc5ccccc5OC)sc4nc3c2)CC1 | 2.8 | -6.6 | 0.9 | -2.0 | 0.8 | -8.3
N#CCCN(NC1=NS(=O)(=O)c2ccccc21)C(=O)c1ccccc1Br | 10.6 | 7.5 | 0.3 | -3.9 | -14.8 | -3.0
